Measured values taken from PubChem BioAssay (NCI).
The panel holds about 83,000 compounds, 20% with a hit somewhere; the sample as a whole holds those more often.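 Single-dose data. Exposure time 48 hours. Values below 10 considered active.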 A number with no mark means an inactive call. Activity calls are given as the source filed them.

system: OVCAR-3 ovarian; experiment: NCI-60 one-dose screen, 48 h (100 = growth as untreated, 0 = no growth, -100 = all killed); conditions: 10 µM unless noted
Method: Growth inhibition of the OVCAR-3 human tumor cell line is measured as a screen for anti-cancer activity. Cells are grown in 96 well plates and exposed to the test compound for 48 hours. Compounds are tested at a single concentration, which is 10^-5 M for most compounds. The reported endpoint is percent growth (GI% or GIPRCNT), where numbers from 0 - 100% represent growth inhibition, and numbers from -100% - 0 represent cell death. For example, a value of 40 represents 60% growth inhibition. A value of 0 means no net growth occurred over the course of the experiment. A value of -40 indicates 40% of cells at the beginning of the experiment died by the end of the experiment. A value of -100 means all cells are dead at the end of the experiment.
NCI-60 Human Tumor Cell Lines Screen was performed using the standard one-dose NCI protocol, which is described in more detail at https://dtp.cancer.gov/discovery_development/nci-60/default.htm.
Compounds with GIPRCNT values below 10 were considered active. Activity score was based on GIPRCNT using the following formula: […]
Score is 0 for GIPRCNT values of 100 or above, 50 for GIPRCNT values of 0, and 100 for GIPRCNT values of -100.

| Compound | growth |
| --- | --- |
| COC(=O)c1cc(Cl)cc([N+](=O)[O-])c1O | 114% |
| [Ag].[Ag].[NH-]S(=O)(=O)c1ccc(N=Nc2cc(N=Nc3ccc(S([NH-])(=O)=O)cc3)c3c(NC(=O)C(Cl)Cl)cccc3c2OC(=O)C(Cl)Cl)cc1.[c-]1nccs1.[c-]1nccs1 | 72.7% |
| NC(=S)N/N=C(/c1cccs1)C1CC1 | 51.5% |
| N#CC1=C(N)Oc2nc[nH]c(=O)c2C1c1cccs1 (stereo not given) | 108% |
| N#Cc1c(N)c(C(=O)c2ccc3c(c2)OCCO3)n2c1CCCC2 | -3.73% (active) |
| COc1ccc([C@@H]2[C@@H](Cl)C(=O)N2c2cc(OC)c(OC)c(OC)c2)cc1C | -5.67% (active) |
| CNC(=O)c1cc(Oc2ccc(NC(=O)c3nc(S(C)(=O)=O)n(C)c3-c3ccc(F)cc3)cc2)ccn1 | 69.6% |
| CCOC(=O)c1sc2nc(-c3cc4ccccc4o3)cc(-c3ccc(Cl)cc3)c2c1N | 103% |
| CCC(=O)NC(O)C(Cl)(Cl)C(C)Cl (stereo not given) | 105% |
| CC(C)c1[nH]ncc1-c1nc2ccc3[nH]ncc3c2c2c1CCCC2 | 46.8% |
| CC(=O)Nc1ccc(Cl)cc1Cl | 118% |
| CSC1=NC(=Nc2c(C)cccc2C)C2(CCC(C(C)(C)C)CC2)N1c1ccc(Cl)cc1 (stereo not given) | 55.3% |
| CC(=O)[C@@]1(O)[C@H](C)C[C@H]2[C@@H]3C=C(C)C4=Cc5c(cnn5-c5ccccc5)C[C@]4(C)[C@H]3[C@@H](O)C[C@@]21C | 8.02% (active) |
| COc1cc2nccc(Oc3ccc(NC(=O)C4(C(=O)Nc5ccc(F)cc5)CC4)cc3)c2cc1O | 78.7% |
| CCOc1cccc(/C=N/NC(=O)c2ccc(Nc3ccnc(C(F)(F)F)c3)cc2)c1O | 24.6% |
| COc1cccc(NC(=O)c2c(-c3ccccc3)c(-c3ccccc3)n[nH]c2=O)c1 | 107% |
| Cc1cc(C)c2c(n1)sc1c(Nc3ccc(OCc4ccccc4)cc3)ncnc12 | 100% |
| COc1ccc(/C=C(/C(=O)N2CCN(c3ccccc3)CC2)c2cc(OC)c(OC)c(OC)c2)cc1N | -43.8% (active) |
| O=C(Cn1nncc1CN1C(=O)CSC1=O)Nc1ccc(F)cc1 | 107% |
| Cc1nn(-c2ccc(Cl)cc2)c(=O)n1CCN1CCOCC1 | 79.2% |

| Compound | growth |
| --- | --- |
| COc1cc(C2CC(c3ccc(Cl)cc3)=NN2C=O)ccc1OS(=O)(=O)c1ccc(C)cc1 (stereo not given) | 102% |
| NCCCOc1cc2ccccc2cc1C(=O)NCCCOc1cc2ccccc2cc1C(=O)Nc1ccc(Cl)cc1O | -31.2% (active) |
| O=c1cc(N2CCOCC2)oc2c(-c3ccc4c(c3)OCCO4)csc12 | 19.1% |
| O=C(Nc1ccccc1Cl)Oc1ccc2ccccc2c1 | 96.6% |
| NC(N)=N/N=C/c1ccccc1 | 99.5% |
| O=C(O)C1[S][Sb]([CH](C(=O)O)[CH](C(=O)O)[Sb]2[S]C(C(=O)O)C(C(=O)O)[S]2)[S]C1C(=O)O (stereo not given) | 95.7% |
| Nc1nc2ccc([C@@H]3Nc4ccc5[nH]ncc5c4[C@H]4[C@H]5CCC(C5)[C@H]43)cc2s1 | -6.66% (active) |
| COC(=O)C1(C)COP(=O)(NC23CC4CC(CC(C4)C2)C3)OC1 (stereo not given) | 106% |
| N#Cc1c(NN)n(C2OC(CO)C(O)C2O)c2ncnc(N)c12 (stereo not given) | -42.3% (active) |
| Cc1cc(Cl)c2ccc(N(C)C)cc2n1 | 104% |
| CC(C)c1ccc(Cn2ccc3c4c(N)nc(NC5CC5)nc4ccc32)cc1 | -87.6% (active) |
| Fc1ccc2nc(-c3ccc(-c4noc(-c5ccc(Cl)cc5)n4)cc3)[nH]c2c1 | 105% |
| COc1ccc([C@@H]2[C@@H](Oc3ccccc3)C(=O)N2c2cc(OC)c(OC)c(OC)c2)cc1F | 1.08% (active) |
| CC1=NN(c2cccc(S(N)(=O)=O)c2)C(=O)C1 | 96.3% |
| COc1cc(/C=C/C(=O)c2ccc(NC(=O)CSc3nnc(-c4ccc(Cl)cc4)n3-c3ccccc3)cc2)cc(OC)c1OC | 73.4% |
| COc1ccc(-c2nc(-c3cc(OC)cc(OC)c3)[nH]c2-c2ccc(OC)cc2)cc1 | 45.3% |
| CCCCCc1c(C)[nH]c(/C=C2\N=C(c3ccc[nH]3)C=C2CC)c1C | -97.5% (active) |
| CC(C)OC(=O)c1ccc([N+](=O)[O-])cc1 | 117% |
| O=C(OCc1ccc2c(Br)cc(Br)c(O)c2n1)c1cc2ccccc2[nH]1 | -80.8% (active) |
| O=C(c1ccccc1)N(CCCCl)C(=O)N(CCCCl)C(=O)c1ccccc1 | 93.7% |
